# According to PubChem BioAssay AID1159580 (chemical genetic matrix, 2015):
# Out of some 5,500 compounds screened, about 2,000 (36%) were called active. About 18% were inconclusive and are not listed. The list shows a part of the results. Values without a mark were called inactive. No stated cut-off is given here; in the data, active means normalized growth mostly below about 0.91 (no sharp cut-off); inconclusive means no clear call, values can overlap the other calls; inactive means mostly above about 0.92.
# Experiment: chemical genetic growth profiling, strain panel (AID 1159580);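 further: tested at 20 µM; growth read once vehicle control cultures reached saturation at 30 °C; 1 = growth at the plate median or of vehicle wells; lower values mean less growth of the strain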
# Details: growth OD
smiles,measurement,setting,value
CCCCOC(=O)c1ccc(N)cc1,normalized growth,"S. cerevisiae deletion strains, locus YJR075W, strain HOC1, hits give low values",0.888
same,normalized growth,"S. cerevisiae deletion strains, locus YKL009W, strain mrt4, hits give low values",0.946
same,normalized growth,"S. cerevisiae deletion strains, locus YKL068W, hits give low values",0.962
same,normalized growth,"S. cerevisiae deletion strains, locus YKL085W, strain MDH1 (second series), hits give low values",0.961
same,normalized growth,"S. cerevisiae deletion strains, locus YKL085W, strain MDH1, hits give low values",0.961
same,normalized growth,"S. cerevisiae deletion strains, locus YKL160W, strain elf1, hits give low values",0.875 (active)
same,normalized growth,"S. cerevisiae deletion strains, locus YKL190W, strain CNB1, hits give low values",0.975
same,normalized growth,"S. cerevisiae deletion strains, locus YKR001C, strain vps1, hits give low values",0.693 (active)
same,normalized growth,"S. cerevisiae deletion strains, locus YKR026C, strain gcn3, hits give low values",0.91 (active)
same,normalized growth,"S. cerevisiae deletion strains, locus YKR091W, strain srl3, hits give low values",0.907 (active)
same,normalized growth,"S. cerevisiae deletion strains, locus YLL001W, strain dnm1, hits give low values",0.825 (active)
same,normalized growth,"S. cerevisiae deletion strains, locus YLL026W, hits give low values",0.888 (active)
same,normalized growth,"S. cerevisiae deletion strains, locus YLL041C, strain sdh2, hits give low values",0.899 (active)
same,normalized growth,"S. cerevisiae deletion strains, locus YLR027C, strain aat2, hits give low values",0.878 (active)
same,normalized growth,"S. cerevisiae deletion strains, locus YLR039C, strain RIC1, hits give low values",0.783
same,normalized growth,"S. cerevisiae deletion strains, locus YLR058C, strain SHM2, hits give low values",0.979
same,normalized growth,"S. cerevisiae deletion strains, locus YLR102C, strain apc9, hits give low values",0.955
same,normalized growth,"S. cerevisiae deletion strains, locus YLR113W, strain HOG1, hits give low values",0.954
same,normalized growth,"S. cerevisiae deletion strains, locus YLR221C, strain rsa3, hits give low values",0.841 (active)
same,normalized growth,"S. cerevisiae deletion strains, locus YLR258W, strain gsy2, hits give low values",0.873 (active)
same,normalized growth,"S. cerevisiae deletion strains, locus YLR262C, strain YPT6 (second series), hits give low values",0.433 (active)
same,normalized growth,"S. cerevisiae deletion strains, locus YLR262C, strain YPT6, hits give low values",0.775
same,normalized growth,"S. cerevisiae deletion strains, locus YLR268W, strain sec22, hits give low values",0.86 (active)
same,normalized growth,"S. cerevisiae deletion strains, locus YLR320W, strain mms22, hits give low values",0.635 (active)
same,normalized growth,"S. cerevisiae deletion strains, locus YLR330W, strain CHS5, hits give low values",0.947
same,normalized growth,"S. cerevisiae deletion strains, locus YLR342W, strain FKS1 (second series), hits give low values",0.661 (active)
same,normalized growth,"S. cerevisiae deletion strains, locus YLR342W, strain FKS1, hits give low values",0.605 (active)
same,normalized growth,"S. cerevisiae deletion strains, locus YLR357W, strain rsc2, hits give low values",0.942
same,normalized growth,"S. cerevisiae deletion strains, locus YLR370C, strain arc18, hits give low values",0.844 (active)
same,normalized growth,"S. cerevisiae deletion strains, locus YLR371W, strain rom2, hits give low values",0.886 (active)
same,normalized growth,"S. cerevisiae deletion strains, locus YLR384C, strain iki3, hits give low values",0.946
same,normalized growth,"S. cerevisiae deletion strains, locus YLR418C, strain cdc73, hits give low values",0.765 (active)
same,normalized growth,"S. cerevisiae deletion strains, locus YML016C, strain PPZ1, hits give low values",0.981
same,normalized growth,"S. cerevisiae deletion strains, locus YML032C, strain rad52, hits give low values",0.905 (active)
same,normalized growth,"S. cerevisiae deletion strains, locus YML120C, strain ndi1, hits give low values",0.897 (active)
same,normalized growth,"S. cerevisiae deletion strains, locus YML124C, strain tub3, hits give low values",0.939
same,normalized growth,"S. cerevisiae deletion strains, locus YMR058W, strain fet3, hits give low values",0.881 (active)
same,normalized growth,"S. cerevisiae deletion strains, locus YMR078C, strain ctf18, hits give low values",0.933
same,normalized growth,"S. cerevisiae deletion strains, locus YMR125W, strain sto1, hits give low values",0.871 (active)
same,normalized growth,"S. cerevisiae deletion strains, locus YMR129W, hits give low values",0.922 (active)
same,normalized growth,"S. cerevisiae deletion strains, locus YMR205C, strain PFK2, hits give low values",0.793 (active)
same,normalized growth,"S. cerevisiae deletion strains, locus YMR223W, strain ubp8, hits give low values",0.902 (active)
same,normalized growth,"S. cerevisiae deletion strains, locus YMR231W, strain pep5, hits give low values",0.931
same,normalized growth,"S. cerevisiae deletion strains, locus YMR263W, strain SAP30, hits give low values",0.93
same,normalized growth,"S. cerevisiae deletion strains, locus YMR307W, strain GAS1, hits give low values",0.319 (active)
same,normalized growth,"S. cerevisiae deletion strains, locus YNL067W, strain RPL9B, hits give low values",0.907
same,normalized growth,"S. cerevisiae deletion strains, locus YNL071W, strain lat1, hits give low values",0.653 (active)
same,normalized growth,"S. cerevisiae deletion strains, locus YNL128W, strain TEP1, hits give low values",0.989
same,normalized growth,"S. cerevisiae deletion strains, locus YNL153C, strain GIM3, hits give low values",0.939
same,normalized growth,"S. cerevisiae deletion strains, locus YNL183C, strain NPR1, hits give low values",0.934
same,normalized growth,"S. cerevisiae deletion strains, locus YNL209W, strain ssb2, hits give low values",0.927 (active)
same,normalized growth,"S. cerevisiae deletion strains, locus YNL233W, strain BNI4, hits give low values",0.86 (active)
same,normalized growth,"S. cerevisiae deletion strains, locus YNL248C, strain rpa49, hits give low values",0.904
same,normalized growth,"S. cerevisiae deletion strains, locus YNL250W, strain rad50, hits give low values",0.934
same,normalized growth,"S. cerevisiae deletion strains, locus YNL271C, strain bni1, hits give low values",0.938
same,normalized growth,"S. cerevisiae deletion strains, locus YNL298W, strain CLA4, hits give low values",0.939
same,normalized growth,"S. cerevisiae deletion strains, locus YNL307C, strain MCK1, hits give low values",0.868 (active)
same,normalized growth,"S. cerevisiae deletion strains, locus YNL322C, strain KRE1 (second series), hits give low values",0.91
same,normalized growth,"S. cerevisiae deletion strains, locus YNL322C, strain KRE1, hits give low values",0.987
same,normalized growth,"S. cerevisiae deletion strains, locus YNR049C, strain mso1, hits give low values",0.905 (active)
same,normalized growth,"S. cerevisiae deletion strains, locus YNR052C, strain pop2, hits give low values",0.949
same,normalized growth,"S. cerevisiae deletion strains, locus YOL006C, strain TOP1, hits give low values",0.64
same,normalized growth,"S. cerevisiae deletion strains, locus YOL012C, strain htz1",0.742
same,normalized growth,"S. cerevisiae deletion strains, locus YOL147C, strain pex11, hits give low values",0.937
same,normalized growth,"S. cerevisiae deletion strains, locus YOR001W, strain rrp6, hits give low values",0.853 (active)
same,normalized growth,"S. cerevisiae deletion strains, locus YOR061W, strain CKA2, hits give low values",0.986
same,normalized growth,"S. cerevisiae deletion strains, locus YOR069W, strain VPS5, hits give low values",0.987
same,normalized growth,"S. cerevisiae deletion strains, locus YOR070C, strain gyp1, hits give low values",0.9 (active)
same,normalized growth,"S. cerevisiae deletion strains, locus YOR080W, strain dia2, hits give low values",0.95
same,normalized growth,"S. cerevisiae deletion strains, locus YOR083W, strain WHI5, hits give low values",0.862 (active)
same,normalized growth,"S. cerevisiae deletion strains, locus YOR106W, strain vam3, hits give low values",0.771 (active)
same,normalized growth,"S. cerevisiae deletion strains, locus YOR136W, strain idh2, hits give low values",0.956
same,normalized growth,"S. cerevisiae deletion strains, locus YOR144C, strain elg1, hits give low values",0.961
same,normalized growth,"S. cerevisiae deletion strains, locus YOR184W, strain ser1, hits give low values",0.817 (active)
same,normalized growth,"S. cerevisiae deletion strains, locus YOR231W, strain MKK1, hits give low values",0.987
same,normalized growth,"S. cerevisiae deletion strains, locus YOR265W, strain rbl2, hits give low values",0.902 (active)
same,normalized growth,"S. cerevisiae deletion strains, locus YOR270C, strain vph1, hits give low values",0.489 (active)
same,normalized growth,"S. cerevisiae deletion strains, locus YOR290C, strain snf2, hits give low values",0.867
same,normalized growth,"S. cerevisiae deletion strains, locus YOR316C, strain cot1, hits give low values",0.955
same,normalized growth,"S. cerevisiae deletion strains, locus YPL051W, strain arl3, hits give low values",0.725 (active)
same,normalized growth,"S. cerevisiae deletion strains, locus YPL055C, strain LGE1, hits give low values",0.889
same,normalized growth,"S. cerevisiae deletion strains, locus YPL078C, strain atp4, hits give low values",0.795 (active)
same,normalized growth,"S. cerevisiae deletion strains, locus YPL106C, strain sse1, hits give low values",0.792 (active)
same,normalized growth,"S. cerevisiae deletion strains, locus YPL240C, strain hsp82, hits give low values",0.914 (active)
same,normalized growth,"S. cerevisiae deletion strains, locus YPL241C, strain CIN2, hits give low values",0.98
same,normalized growth,"S. cerevisiae deletion strains, locus YPL256C, strain CLN2, hits give low values",0.967
same,normalized growth,"S. cerevisiae deletion strains, locus YPR119W, strain clb2, hits give low values",0.949
same,normalized growth,"S. cerevisiae deletion strains, locus YPR141C, strain kar3, hits give low values",0.933
same,normalized growth,"S. cerevisiae deletion strains, locus YPR163C, strain tif3, hits give low values",0.946
same,normalized growth,"S. cerevisiae deletion strains, locus YPR167C, strain met16, hits give low values",0.96
same,normalized growth,"S. cerevisiae deletion strains, strain wtn01, hits give low values",0.871 (active)
same,normalized growth,"S. cerevisiae strains, strain wild type, hits give low values",0.949
